Screening data as filed in PubChem BioAssay.
The entries come from a sample that favours hits as a whole.
U2OS ROS induce: inducers of reactive oxygen species in cancer cells. U2OS ROS induction, H2DCF-DA fluorescence. ROS induction (% of piperlongumine), % at 10 µM. 46,000 tested, 2% active; in the data active = ROS induction above about 79%, passing the limit was not always enough
A number is an active result; . = inactive.

SMILES | U2OS ROS induce
COc1ccc([Si](C)(C)[C@H]2[C@H](CCn3cc([C@H](O)c4ccccc4)nn3)O[C@@]3(C(=O)N(Cc4cccc(N5CCC5=O)c4)c4ccccc43)[C@@H]2C)cc1 | .
N#CCSc1nc(C2CC2)cc(-c2ccc(F)cc2)c1C(N)=O | .
COc1cc2c(cc1OC)CN(C(=O)[C@H]1[C@@H]3C(=O)O[C@@H](c4ccccc4)[C@@H](c4ccccc4)N3[C@@H](c3ccccc3OCCO)[C@]13C(=O)Nc1ccc(C#CC4(O)CCCCCC4)cc13)CC2 | 96
C[C@H](CO)N1C[C@H](C)[C@H](CN(C)S(=O)(=O)c2cn(C)cn2)Oc2ncc(C#CCN(C)C)cc2C1=O | .
COCC(C)NC(=O)Cn1nc(C)c(NC(=O)c2cc(-c3ccccc3F)no2)c1C (stereo unspecified) | .
O=C(N1CCOCC1)[C@@]1(CCS(=O)(=O)c2ccccc2)N=C(c2ccc(OCCCO)cc2)O[C@H]1c1ccccc1 | .
COCCOC(=O)N1C(=O)[C@@]2(c3cc(C#CCNC(N)=O)ccc31)[C@H](C(=O)NC[C@H](O)c1ccccc1)[C@H]1C(=O)O[C@H](c3ccccc3)[C@H](c3ccccc3)N1[C@@H]2c1ccc(O)cc1 | .
CCOC(=O)c1cnn(CCOC(=O)c2ccccc2F)c1NC(=O)c1ccccc1F | .
NS(=O)(=O)c1ccc(CCNC(=O)c2cc3c(s2)-c2ccccc2OC3)cc1 | .
C/C(=C/c1ccccc1)C(=O)Nc1ccc2nc3n(c(=O)c2c1)CCCCC3 | .
O=C(CN1C(=O)C2C3C=CC(C3)C2C1=O)Nc1ccc2ncccc2c1 (stereo unspecified) | .
C[C@H]1CN([C@@H](C)CO)C(=O)c2cccc(NC(=O)C3CCCCC3)c2O[C@H]1CN(C)Cc1ccc(Oc2ccccc2)cc1 | .
C[C@@H]1CN([C@H](C)CO)C(=O)c2cccc(NC(=O)C3CC3)c2O[C@@H]1CN(C)Cc1ccc(-c2ccccc2)cc1 | .
CNC(=S)N(Cc1ccccc1)Cc1ccccc1 | .
C[C@H](CO)N1C[C@H](C)[C@H](CN(C)S(C)(=O)=O)Oc2ncc(-c3cccc(C(F)(F)F)c3)cc2C1=O | .
Nc1cc(-c2ccccc2)c2ccccc2n1 | .
C[C@@H]1CN([C@H](C)CO)C(=O)Cc2cc(NS(=O)(=O)c3ccc(Cl)cc3)ccc2O[C@@H]1CN(C)Cc1ccc(Oc2ccccc2)cc1 | 86
C[C@@H]1CN([C@@H](C)CO)C(=O)c2cc(NC(=O)Cc3cn(C)c4ccccc34)ccc2O[C@@H]1CN(C)Cc1ccccc1 | .
CCSC1=C(C#N)C(=O)NC(C(C)C)S1 (stereo unspecified) | .
Cc1ccc2c(c1)c1nc3ccccc3nc1n2CCN1CCOCC1 | 78
COc1ccc(NC(=O)Nc2ccc3c(c2)C(=O)N([C@H](C)CO)C[C@H](C)[C@H](CN(C)C(=O)Nc2ccccc2)OCCCC[C@@H](C)O3)cc1 | .
COc1ccc([Si](C)(C)[C@H]2[C@H](CCO)O[C@@]3(C(=O)N(Cc4ccc(N5CCCCC5=O)cc4)c4ccccc43)[C@@H]2C)cc1 | .
COC(=O)c1ccc([C@H]2C(C#N)=C(N)C(C#N)(C#N)C3=CCC(C(C)(C)C)C[C@@H]32)cc1 (stereo partly specified) | 226
C[C@@H]1CN([C@@H](C)CO)C(=O)c2cccc(NC(=O)Nc3ccccc3)c2O[C@H]1CN(C)S(C)(=O)=O | 91
Cc1ccc(S(=O)(=O)N(C)C[C@@H]2Oc3ccc(NC(=O)Nc4ccc(C(F)(F)F)cc4)cc3CC(=O)N([C@@H](C)CO)C[C@@H]2C)cc1 | 98
SMILES | U2OS ROS induce
CCSC1=C(C#N)C(=O)NC(CO)S1 (stereo unspecified) | .
COC(=O)c1ccc2c(=O)n(-c3ccc(F)c(Cl)c3)c(SCC(=O)C(C)(C)C)nc2c1 | .
CC1(C)Oc2ccc(NC(=O)C3(c4ccccc4)CCCC3)cc2O1 | .
CCCc1c(-c2ccccc2)nc2sc3c(c2c1N)CCCCC3 | 169
CC1=C(C(=O)Nc2ccccc2Cl)C(c2cc(Br)ccc2OCC(N)=O)NC(=S)N1 (stereo unspecified) | .
C=CCNC(=O)[C@@H]1[C@H]2C(=O)O[C@H](c3ccccc3)[C@H](c3ccccc3)N2[C@H](c2ccccc2OCCO)[C@@]12C(=O)N(C(=O)OCCOC)c1ccc(C#Cc3ccc(OC)cc3)cc12 | .
COC(=O)c1ccccc1N=CCC(=O)c1ccc(Br)cc1 | .
CCOc1cc(S(=O)(=O)NCc2ccco2)c(C)cc1C | .
COCCOC(=O)N1C(=O)[C@@]2(c3cc(C#CC4=CCCCC4)ccc31)[C@H](c1ccccc1OCCO)N1[C@H](c3ccccc3)[C@H](c3ccccc3)OC(=O)[C@H]1[C@@H]2C(N)=O | 84
CC1C[C@@]23CC4C(C)(C)[C@@]5(C[C@]4(CN2C1=O)N(C)C3=O)C(=O)Nc1c5ccc2c1C(=O)CC(C)(C)O2 (stereo partly specified) | .
C=CCNC(=O)[C@H]1[C@@H]2C(=O)O[C@@H](c3ccccc3)[C@@H](c3ccccc3)N2[C@@H](c2ccccc2OCCO)[C@]12C(=O)N(C(=O)OCCOC)c1ccc(C#CCC(C(=O)OC)C(=O)OC)cc12 | 179
CC(C)NC(=O)N(C)C[C@@H]1Oc2ncc(-c3cccc(C(F)(F)F)c3)cc2C(=O)N([C@H](C)CO)C[C@@H]1C | .
Cc1sc(NC(=O)Cn2nc(C(F)(F)F)cc2C)c(C(N)=O)c1C | .
COC(=O)CNS(=O)(=O)c1ccc(I)cc1 | .
N#CCCn1c(-c2cncs2)nc2ccccc21 | .
CN(Cc1ccccc1)c1nnc(NC(=O)c2cc(-c3ccc(Br)cc3)on2)s1 | .
O=C(C1CC(=O)N(c2ccc(OCc3ccccc3Cl)cc2)C1)N1CCOCC1 (stereo unspecified) | .
CCN(CC)C(=S)SCc1cn2cccnc2n1 | .
CC1CCCC(C)N1CCNC(=O)C1C2C=CC3(CN(Cc4ccccc4Cl)C(=O)C13)O2 (stereo unspecified) | .
Fc1cnc(Nc2cccc(Br)c2)nc1Nc1cccc(Br)c1 | .
C[C@H](CO)N1C[C@H](C)[C@H](CN(C)C(=O)NC2CCCC2)Oc2ncc(-c3cccc(C(F)(F)F)c3)cc2C1=O | 122.3
N=c1c(S(=O)(=O)c2ccccc2)cc2c(=O)n3ccccc3nc2n1C1CCCC1 | 83.0
O=C(O)CCN1C(=O)/C(=C/c2ccc(-c3ccc(Cl)cc3Cl)o2)SC1=S | .
O=C1C(=O)N(CCCN2CCOCC2)C(c2cccs2)C1C(=O)c1ccccc1 (stereo unspecified) | .
COCCOC(=O)N1C(=O)[C@@]2(c3cc(C#CCC(C(=O)OC)C(=O)OC)ccc31)[C@H](c1ccccc1OCCO)N1[C@H](c3ccccc3)[C@H](c3ccccc3)OC(=O)[C@H]1[C@@H]2C(=O)NC[C@H](O)c1ccccc1 | 320
Cc1ccc(S(=O)(=O)n2nccc2-c2c(C)nc3ccccn23)cc1 | .
